This is a sample that favours compounds with a hit; in the whole collection about 31% have one here.
CYP2C19 inhib: blockers of cytochrome P450 2C19 activity – biochemical, luminescence, ADME assay, primary screen. P33261. CYP2C19 Supersomes, luciferin-H EGE luminescence, 30 min. inhibition, % at 5 µM. 96,000 compounds, 21% hits;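 active = CYP2C19 inhibition above a set limit at 5 µM in the primary screen, cut at about 50% in these data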;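 also: plate controls were negative control wells for no effect and 2.5 mM tranylcypromine positive control for full effect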
Target sequence (P33261 whole entry, looked up): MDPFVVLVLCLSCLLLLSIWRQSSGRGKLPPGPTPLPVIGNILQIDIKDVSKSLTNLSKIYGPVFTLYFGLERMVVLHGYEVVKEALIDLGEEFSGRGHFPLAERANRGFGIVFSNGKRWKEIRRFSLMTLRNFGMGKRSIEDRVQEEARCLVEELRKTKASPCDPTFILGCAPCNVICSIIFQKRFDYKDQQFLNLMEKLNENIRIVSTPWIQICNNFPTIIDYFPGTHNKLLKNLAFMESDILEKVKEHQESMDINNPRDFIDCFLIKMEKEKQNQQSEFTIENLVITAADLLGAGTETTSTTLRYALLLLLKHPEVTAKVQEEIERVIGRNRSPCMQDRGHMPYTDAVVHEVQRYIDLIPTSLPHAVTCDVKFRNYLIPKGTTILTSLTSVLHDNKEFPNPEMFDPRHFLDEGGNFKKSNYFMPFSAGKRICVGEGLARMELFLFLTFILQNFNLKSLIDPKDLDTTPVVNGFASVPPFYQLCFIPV
CYP2C9 act: human CYP2C9 activators, primary screen, biochemical, luminescence; Cytochrome P450 2C9 (Homo sapiens), P11712; recombinant CYP2C9, luciferin-H conversion; hits give high values; factor 1 = untreated enzyme, 0 = blocked; activation factor at 5 µM; 96,000 compounds, 1.4% hits; AID 1024, 2008;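 active = activation factor of 2 or more for CYP2C9 at a 5 µM dose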;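 also: 0 = sulfaphenazole-blocked wells and 1 = vehicle-only wells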
CYP2C9 inhib: blockers of cytochrome P450 2C9 activity – biochemical, luminescence, ADME assay, primary screen; P11712; CYP2C9 Supersomes, luciferin-H conversion; inhibition, % at 5 µM; 96,000 compounds, 20% hits; AID 777, 2007;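 active = blocking of liver enzyme CYP2C9 beyond about 50% at 5 µM, limit read from the data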
CYP2C19 act: human CYP2C19 activators, primary screen, biochemical, luminescence; Cytochrome P450 2C19 (Homo sapiens), P33261; recombinant CYP2C19, luciferin-H EGE luminescence; hits give high values; 0 = fully inhibited enzyme, 1 = untreated enzyme; activation factor at 5 µM; 96,000 tested, under 10 active;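 active = activation factor of at least 2 at 5 µM in the primary screen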;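 also: 0 = wells with 2.5 mM tranylcypromine and 1 = vehicle-only wells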
PLAP act: PLAP enzyme activators, biochemical, luminescence, HTS | Alkaline phosphatase, placental type (Homo sapiens), P05187 | purified PLAP enzyme, luminescent substrate read-out; hits give high values | 96,000 compounds, 1.2% hits | activation fold at 20 µM | AID 696, 2007; in the data active = activation fold above about 2
An asterisk follows results filed as active; i = inactive.

SMILES	CYP2C19 inhib	CYP2C9 act	CYP2C9 inhib	CYP2C19 act	PLAP act
Cc1noc2ncc(C(=O)c3cc(F)ccc3O)cc12	96*	0.5	50*	0	1.2
CCOc1ccc(S(=O)(=O)N(CC(=O)Nc2cc(C)on2)Cc2ccccc2Cl)cc1	71*	0.2	82*	0.3	1.1
COc1ccccc1Nc1nc(-c2sc(NC(=O)c3ccco3)nc2C)cs1	10	0.4	63*	0.9	0.9
COC(=O)c1cc(NCc2ccccc2F)ccc1N1CCOCC1	87*	0.5	55*	0.1	1.5
Cc1cc(C)c2c(c1)SC1=NC(c3ccccc3)(C(F)(F)F)NC(=O)N12 (stereo unspecified)	20	0.9	13	0.8	1.1
CCOc1ccccc1C(=O)NC(C)c1ccc2c(c1)OCO2 (stereo unspecified)	80*	1.5	-45	0.2	1.2
COc1ccc(C(=S)N2CCCC2)cc1OC	46	0.8	15	0.5	0.8
COC(=O)c1cc(C)sc1NC(=O)c1cccnc1	-15	1.2	-20	1.2	1
CC(NS(=O)(=O)c1ccccc1)C1COc2ccccc2O1 (stereo unspecified)	54*	0.9	11	0.5	0.8
CSc1nc2c(c(C(F)(F)F)n1)CC(C)CC2 (stereo unspecified)	-1	1.1	-6	1	1
CC(=O)CSc1nnc(-c2cnccn2)n1-c1ccccc1	-17	1.1	-14	1.2	1.1
Cc1ccc(S(=O)(=O)Nc2ccc3oc(=O)sc3c2)c(C)c1	67*	0.4	64*	0.3	1.1
COc1ccc(S(=O)(=O)Nc2nc3ccccc3s2)cc1OC	25	0.4	62*	0.7	1
CCCC1(C(=O)O)NC(c2ccc(OC)cc2O)C2C(=O)N(c3ccc(OC)cc3)C(=O)C21 (stereo unspecified)	1	1	-4	1	1.5
CCOC(=O)NC(Nc1nc2ccccc2s1)(C(=O)OCC)C(F)(F)F (stereo unspecified)	93*	0.2	83*	0.1	1.1
CC(C)Cc1cc(C(=O)Nc2cc(C(F)(F)F)ccc2Cl)no1	10	2.7*	-170	0.9	0.9
CCOC(=O)CNC(=O)CSc1nnc(-c2cccc(C)c2)n1-c1ccc(OC)cc1	69*	0.7	31	0.3	1.7
Cc1cc(C)n(C(=O)c2ccncc2)n1	1	1	5	1	1
COCCNS(=O)(=O)c1cc(F)ccc1OC	4	1.3	-32	1	0.9
O=C1CC(c2ccc3c(c2)OCO3)c2cc3c(cc2N1)OCO3 (stereo unspecified)	64*	0.4	60*	0.4	1
COc1ccc(NC(=O)C(c2ccc(OC)cc2)N(C)C(=O)c2cnccn2)cc1 (stereo unspecified)	30	0.7	34	0.7	1.6
CC(C)NC(=O)CN(C)S(=O)(=O)c1ccc(F)cc1	-3	1	-1	1	1
COc1ccccc1NC(=O)COC(=O)[C@@H]1CCCN1C(=O)c1cccs1	59*	0.9	8	0.4	1
Cc1ccc(S(=O)(=O)Cc2ccc(C(=O)N3CCCCCC3)o2)cc1	31	0.7	28	0.7	0.9
Cc1ccn2cc(CCNC(=O)c3ccc(Br)o3)nc2c1	39	1	3	0.6	1
SMILES	CYP2C19 inhib	CYP2C9 act	CYP2C9 inhib	CYP2C19 act	PLAP act
O=S(=O)(Nc1cccc2nsnc12)c1ccccc1	71*	0.1	86*	0.3	1
Cc1ccc(NC(=O)CN2C(=O)C3CCCCN3C(=O)c3ccccc32)cc1 (stereo unspecified)	10	0.9	13	0.9	1
CCCCCCc1ccc(OCC(=O)OC)cc1OCC(=O)OC	21	0.7	30	0.8	1.4
CCC1SC2=NC(C)=C(C(=O)OCCOC)C(c3ccc(C(=O)OC)cc3)N2C1=O (stereo unspecified)	65*	0.3	65*	0.3	1.5
O=c1c2cc(N3CCOCC3)ccc2[nH]c(=S)n1Cc1ccc(Cl)cc1	20	0.4	58*	0.8	1.4
Cc1cc(C)n(-c2nc3c(c(=O)[nH]c(=O)n3C)n2Cc2cccc(Br)c2)n1	55*	0.5	46	0.4	1.5
O=C(CSc1nc(C2CCCCC2)n(-c2ccccc2)n1)NCCN1C(=O)CSC1=O	95*	0	98*	0	2*
CSCSC1=C(C#N)C(c2ccccc2Cl)C(C(C)=O)=C(C)N1 (stereo unspecified)	85*	0.2	82*	0.2	0.7
Cc1cccn2cc(-c3ccccc3)nc12	9	1	0	0.9	1
CC(C)NC(=O)C1CC(=O)N(c2ccc(F)c(Cl)c2)C1 (stereo unspecified)	27	1.5	-49	0.7	1
COc1ccccc1OCC(=O)Nc1ccc(S(=O)(=O)Nc2nc(C)cc(C)n2)cc1	38	0.3	70*	0.6	1.3
CCOC(=O)c1ccc(NCc2nc3ccccc3[nH]2)cc1	15	0.3	65*	0.9	1
COc1ccc(CCNC(=O)/C=C/c2ccc(C)cc2)cc1OC	30	1.4	-43	0.7	1
CCCS(=O)(=O)NCCc1cc2ccc(OC)cc2[nH]c1=O	-7	1.1	-7	1.1	1.1
Nn1c(SCc2cn3ccsc3n2)nnc1-c1ccncc1	65*	0.9	8	0.4	1.2
COc1ccc(NC(=O)c2ccccc2NC(=O)NC2CCCCC2)cc1	21	0.8	21	0.8	0.9
CC1(C)CC(=O)C(C=NCCc2ccc(O)cc2)=C(O)C1	-4	1.1	-10	1	1
CCCC(C)NC(=O)c1cc(Cl)ccc1OC (stereo unspecified)	44	3.5*	-252	0.6	0.9
NC(=O)c1ncc(C(F)(F)F)cc1Oc1cccc(C(F)(F)F)c1	93*	0.6	43	0.1	0.9
O=C(NCc1cccs1)c1cc2c(s1)CCCC2	64*	0.5	52*	0.4	0.7
O=C(Nc1ccccc1)NC1(C(=O)NCc2ccco2)CCCCC1	15	0.6	40	0.9	1.3
CC(=O)Nc1ccc(OC(=O)c2cccnc2)cc1	-11	1.1	-14	1.1	0.9
COc1cccc(N2CCN(C(=S)Nc3cccc(C)c3)CC2)c1	10	0.7	26	0.9	0.9
COc1ccccc1CN1CC(C(=O)N2CCN(c3ccc(F)cc3)CC2)CC1=O (stereo unspecified)	43	1.4	-42	0.6	1.5
CCN(CC)C(=O)C(=O)c1cccn1-c1cccc(-n2cccc2C(=O)C(=O)N(CC)CC)c1C#N	36	0.7	32	0.6	1.4

Source: PubChem BioAssay
